Source: PubChem BioAssay (NCATS)
Several values for one entry are separate records, joined by “and”; a condition that tells them apart may be missing. Identical values can stand only once. Records with an inconclusive call do not appear. A call without a number means that no potency is given here. Where a structure was tested more than once in an assay, its records may differ in their call. Activity calls are given as the source filed them. Unless noted, the call rests on the fitted dose curve; in most records, active means well fitted curve in the direction sought with a large enough effect; inconclusive means small, poorly fitted or top-dose-only effect, or another doubt; inactive means no such curve, though single readings can be large; an effect the other way counts as inactive or inconclusive.

Tests used:
[1] = qHTS for Inhibitors of Plasmodium falciparum (DD2) proliferation (AID 504314); further: potency means the concentration at half of the fitted maximal effect;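 on activity, negative = inhibition: parasite DNA measured by SYBR Green fluorescence after red cell lysis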
Summary of the method: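 SYBR Green growth assay: 72 h compound exposure of infected red cells (2.5% hematocrit, 0.3% parasitemia), then lysis and overnight dye staining, fluorescence 485/535 nm. Values scaled between DMSO and 0.29 uM artemisinin controls.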

[2] = qHTS for Inhibitors of Plasmodium falciparum (GB4) proliferation (AID 504315); further: nearly all actives have a fitted effect of over 50% in size; further: potency means the concentration at half of the fitted maximal effect
Summary of the method: (§1)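 Parasite growth measured as SYBR Green DNA fluorescence (ex 485, em 535 nm) after overnight lysis following 72 h culture at 37 °C, 0.3% parasitemia, 2.5% hematocrit. Values normalized against DMSO and 0.29 uM artemisinin controls, with plate-stack correction.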

[3] = qHTS for Inhibitors of Plasmodium falciparum (7G8) proliferation (AID 504316); further: nearly all actives have a fitted effect of over 65% in size; further: potency means the concentration at half of the fitted maximal effect
Summary of the method: as §1

[4] = qHTS for Inhibitors of Plasmodium falciparum (HB3) proliferation (AID 504318); further: nearly all actives have a fitted effect of over 60% in size; further: potency means the concentration at half of the fitted maximal effect
Summary of the method: as §1

[5] = qHTS for Inhibitors of Plasmodium falciparum (CP250) proliferation (AID 504320); further: potency means the concentration at half of the fitted maximal effect
Summary of the method: as §1

[6] = biological target: Atrial natriuretic peptide receptor 1 (Homo sapiens) (UniProt P16066); experiment: Natriuretic polypeptide receptor (hNpr1) antagonism - Pilot CMLD screen (AID 1347052; calls by dose curve;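 further: HEK293 cells with hNpr1 stimulated by hNppA peptide at 0.1 nM; cGMP level read as GloSensor luciferase luminescence after agonist stimulation; series mostly up to about 9.2 µM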)
Chain of Atrial natriuretic peptide receptor 1 (Homo sapiens) (P16066 whole entry, looked up): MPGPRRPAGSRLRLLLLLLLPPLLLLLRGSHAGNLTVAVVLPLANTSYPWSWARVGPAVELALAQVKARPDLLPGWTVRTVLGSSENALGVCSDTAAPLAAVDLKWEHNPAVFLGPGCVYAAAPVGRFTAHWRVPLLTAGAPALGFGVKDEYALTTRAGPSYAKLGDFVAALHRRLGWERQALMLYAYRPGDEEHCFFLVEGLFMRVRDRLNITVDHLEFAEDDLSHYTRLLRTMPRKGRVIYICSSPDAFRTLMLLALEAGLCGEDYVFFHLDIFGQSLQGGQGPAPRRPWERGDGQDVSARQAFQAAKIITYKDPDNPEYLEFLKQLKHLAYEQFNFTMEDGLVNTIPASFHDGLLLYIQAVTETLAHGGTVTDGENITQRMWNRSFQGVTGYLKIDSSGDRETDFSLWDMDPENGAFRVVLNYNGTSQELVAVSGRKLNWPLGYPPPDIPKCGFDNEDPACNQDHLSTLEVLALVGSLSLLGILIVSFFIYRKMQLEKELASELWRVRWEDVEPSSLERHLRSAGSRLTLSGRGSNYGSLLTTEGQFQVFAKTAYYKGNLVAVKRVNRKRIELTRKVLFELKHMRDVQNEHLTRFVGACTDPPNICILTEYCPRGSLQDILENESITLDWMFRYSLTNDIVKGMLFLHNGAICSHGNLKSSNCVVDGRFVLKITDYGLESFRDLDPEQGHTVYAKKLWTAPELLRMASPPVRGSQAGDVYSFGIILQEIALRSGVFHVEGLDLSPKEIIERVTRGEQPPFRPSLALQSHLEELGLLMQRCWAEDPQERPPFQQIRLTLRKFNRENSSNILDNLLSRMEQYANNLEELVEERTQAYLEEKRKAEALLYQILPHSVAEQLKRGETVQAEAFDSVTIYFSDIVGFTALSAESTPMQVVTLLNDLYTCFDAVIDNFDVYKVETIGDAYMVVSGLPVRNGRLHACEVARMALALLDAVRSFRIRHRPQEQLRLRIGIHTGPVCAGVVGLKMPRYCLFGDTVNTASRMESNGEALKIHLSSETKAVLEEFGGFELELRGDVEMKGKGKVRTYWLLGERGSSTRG

| SMILES | Potency [1] | Potency [2] | Potency [3] | Potency [4] | Potency [5] | Potency [6] | activity, negative = inhibition [1] |
| --- | --- | --- | --- | --- | --- | --- | --- |
| COC1=C[C@H](C(=O)NCc2ccccc2)[C@H](C)[C@@H](c2ccccc2)CC1=O | inactive | inactive | inactive | inactive | inactive | inactive | – |
| CC(=O)OC[C@H]1O[C@H](CC=NO[C@H](C)c2cn([C@@H]3COC[C@@H]3O)nn2)C=C[C@@H]1OC(C)=O | inactive | inactive | inactive | inactive | inactive | inactive | – |
| COc1cc(O)c(C(=O)C=Cc2ccc3c(c2)OCO3)c(OC)c1 | inactive | inactive | inactive | inactive | inactive | inactive | – |
| CC1(O)C(=O)C=C2C=C(c3ccc(C#N)cc3)OC=C2C1=O (stereo unspecified) | inactive | inactive | inactive | inactive | inactive | inactive | – |
| CCN1C(=NCc2ccccc2)N[C@@H](c2ccccc2)[C@H](C(=O)OC)[C@H]1C | inactive | inactive | inactive | inactive | inactive | inactive | – |
| O=C1[C@H]2[C@@H]3[C@@H](O)[C@H](O)CC(=NOCc4ccccc4)[C@@H]3CC[C@H]2C(=O)N1C[C@@H]1CCCO1 | inactive | inactive | inactive | inactive | inactive | inactive | – |
| O=C(C=NO)NCCCCNC(=O)C=NO | inactive | inactive | inactive | inactive | inactive | inactive | – |
| COc1ccc2c(c1)O[C@H](c1ccc3c(c1)OCO3)[C@@H](OC(=O)NCc1ccc3c(c1)OCO3)C2=O | inactive | inactive | inactive | inactive | inactive | inactive | – |
| COC(=O)CC=C[C@@H](C)[C@H](OC)c1ccccc1Br | inactive and 1.5 µM (active) | inactive and 1.51 µM (active) | inactive and 1.9 µM (active) | inactive and 1.9 µM (active) | inactive and 1.35 µM (active) | inactive | – |
| C[C@]12O[C@@H]1[C@@H](O)C(Br)=C(CO)[C@@H]2O | inactive | inactive | inactive | inactive | inactive | inactive | – |
| COC[C@@H](OC(C)=O)[C@H]1OCc2ccccc2[C@H]1C=Cc1ccccc1 | inactive | inactive | inactive | inactive | inactive | inactive | – |
| CCOC(=O)CN1C(=O)[C@]2(OCCC=C[C@@H]2C)c2cc(OC)ccc21 | inactive | inactive | inactive | inactive | inactive | inactive | – |
| COC(=O)CC1c2ccccc2C=C(C2CC2)N1C(=O)OC (stereo unspecified) | inactive | inactive | inactive | inactive | inactive | inactive | – |
| COCC(=O)N1CCc2nc(-c3ccccc3)c3c(c2C1)CO[C@@H](C)C3 | inactive | inactive | inactive | inactive | inactive | inactive | – |
| COC(=O)CCCC1=CC2=CC(=O)C(C)(OC(=O)c3cccs3)C(=O)C2=CN1CCCOC(C)C (stereo unspecified) | inactive | inactive | inactive | inactive | inactive | inactive | – |
| COc1ccc2c(c1)O[C@@H](c1ccc3c(c1)OCO3)[C@H](O)C2=O | inactive | inactive | inactive | inactive | inactive | inactive | – |
| CCOC(=O)CN1C(=O)NC(CCc2ccccc2)C(C(=O)OC)=C1C (stereo unspecified) | inactive | inactive | inactive | inactive | inactive | inactive | – |
| O=C(NN=C1C[C@@H](O)[C@H](O)[C@H]2[C@@H]3C(=O)N(C[C@@H]4CCCO4)C(=O)[C@@H]3CC[C@@H]12)OCc1ccccc1 | inactive | inactive | inactive | inactive | inactive | inactive | – |
| CCOC(=O)CN1C(=O)[C@]2(OCCC=C[C@@H]2C)c2c(Br)cccc21 | inactive | inactive | inactive | inactive | inactive | inactive | – |
| Cc1noc(C)c1S(=O)(=O)N1CCc2nc(-c3ccccc3)c3c(c2C1)CO[C@@H](C)C3 | – | inactive | inactive | inactive | inactive | inactive | 2% [at 1.12 µM] (inactive) |
| COC(=O)NC(CCc1ccccc1)C(C(C)=O)C(=O)OC (stereo unspecified) | inactive | inactive | inactive | inactive | inactive | inactive | – |
| CCOC(=O)C(C)=NNC(C)=O | inactive | inactive | inactive | inactive | inactive | inactive | – |
| Cc1ccc(C#C[C@@H]2C=C[C@H](Oc3ccc4c(c3)OCO4)[C@@H](CO)O2)c(C)c1 | inactive | inactive | inactive | inactive | inactive | inactive | – |
| COC(=O)[C@H](COC(C)(C)C)NC(=O)O[C@H]1C(=O)c2ccc(OC)cc2O[C@@H]1c1ccc2c(c1)OCO2 | inactive | inactive | inactive | inactive | inactive | inactive | – |
| C=CCNC(=O)N1CCc2nc(CCCC)c3c(c2C1)CO[C@@H](C)C3 | inactive | inactive | inactive | inactive | inactive | inactive | – |
| CC1(OC(=O)C2CCCC2)C(=O)C=C2C=C(c3ccsc3)N(C3CCCC3)C=C2C1=O (stereo unspecified) | – | inactive | inactive | inactive | inactive | inactive | -4.53% [at 1.12 µM] (inactive) |
